Experimental data published in PubChem BioAssay.
For part of these data: Results with a measured potency or affinity are listed apart. Results filed as inconclusive are left out. The list shows a part of the results. The source made the active and inactive calls. Unless noted, no rule for the calls is given here.

Assays:
[1] = IOSE-T80 viability loss, PAX8-independent line – cell-based, cherry-pick, selectivity assay for PAX8 inhibitor project, dose response (AID 687032;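 active = fitted half-maximal concentration for viability loss no higher than twice the top valid dose, in every repeat run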;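 also: cells exposed to compound for 96 h before reading; 0% = neutral control wells and -100% = 2 µM mitoxantrone kill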)
[2] = CMV-driven luciferase expression suppression in HEK293 – cell-based, luminescence, dry powder, counter-screen for Pax8 inhibitor project, dose response (AID 743020;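 active = signal-lowering compounds whose fitted half-maximal concentration is at or below twice the top tested dose in every run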;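 also: HEK293 cells stably expressing the CMV luciferase reporter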)
[3] = IGROV1 cell killing – plate reader, dry powder samples, PAX8 inhibitor project, dose response (AID 743043);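 also: more negative means fewer viable cells or more cytotoxicity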
[4] = OVCAR-3 cell viability loss – plate reader, dry powder samples, PAX8 inhibitor project, dose response (AID 743044); settings: max activity: at 35 µM, hits give low values unless noted
[5] = toxicity toward immortalized ovarian surface epithelium – cell-based, plate reader, dry powder samples, cytotoxicity control for PAX8 inhibitor project, dose response (AID 743045);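 also: 0% = neutral control median and -100% = positive control median; more negative values mean more cell killing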
[6] = A2780 cell killing – plate reader, dry powder samples, cytotoxicity control, dose response (AID 743046);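 also: 0% = neutral control wells and -100% = cytotoxic reference compound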
[7] = OVCAR8 cell viability loss – plate reader, dry powder samples, PAX8 project, dose response (AID 743197)
[8] = small-molecule DNA binding by polarization – biochemical, fluorescence polarization, cherry-pick, counter-screen for EWS/Fli inhibitor project, dose response (AID 720586;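 active = fitted curve reaches a 35% signal fall AC35 below twice the sample's top valid tested dose, actives reach about 48 µM in these data; inactive = the rest, including activity in the rising direction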;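 also: 0% = neutral control median and -100% = 10 µM mitoxantrone control median; lower polarization ratio signals compound binding to DNA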)
[9] = general cell-killing toxicity readout – plate reader, dry powder samples, cytotoxicity control for PAX8 inhibitor project, dose response (AID 743021)

C[C@H](CO)N1C[C@H](C)[C@@H](CN(C)S(=O)(=O)c2ccc(-c3ccccc3)cc2)OCc2cn(nn2)CCCC1=O
inactive: outcome [1] | outcome [2] | outcome [3] | max activity [4] -33.1% | outcome [5] | outcome [6] | outcome [7]

COc1ccc(Nc2ncnc3ccc(Br)cc23)c(OC)c1
inactive: AC35 [8]

COC(=O)C[C@@H]1CC[C@@H]2[C@H](COc3ccc(NC(=O)c4cccc(F)c4)cc3C(=O)N2C)O1
inactive: AC35 [8]

COc1ccccc1C#Cc1ccc2c(c1)O[C@@H](CN(C)Cc1ccncc1)[C@H](C)CN([C@@H](C)CO)S2(=O)=O
inactive: outcome [1] | outcome [2] | outcome [3] | max activity [4] 20.3% [at 8 µM, hits give low values] | outcome [5] | outcome [6]

C[C@@H]1CN([C@H](C)CO)C(=O)c2cc(NS(=O)(=O)c3ccc(Cl)cc3)ccc2O[C@@H](C)CCCCO[C@H]1CN(C)C(=O)Nc1ccc(C(F)(F)F)cc1
inactive: outcome [1] | outcome [9] | outcome [5]
